According to ChEMBL document CHEMBL3988442, “University of Dundee, Small-Polar-MMV Screening Library” (2021):
For part of these data: Entries with a potency or affinity are not part of this list.

Assays:
Parameters in all cases: scale not given: direction of the effect not stated beside the values
[1] = molecular target: Protein translocase subunit SecA (Escherichia coli (strain K12)) (UniProt P10408); assay: Assay to Identify E. coli SecA ATPase Inhibitors; format: functional; conditions: 30 µM
[2] = molecular target: T1, Ubiquitin-activating enzyme e1, putative (Leishmania donovani (strain BPK282A1)) (UniProt E9BSI1); assay: Leishmania donovani Ubiquitin Activating Enzyme (LdE1); format: functional; conditions: 30 µM
T1 sequence (whole entry): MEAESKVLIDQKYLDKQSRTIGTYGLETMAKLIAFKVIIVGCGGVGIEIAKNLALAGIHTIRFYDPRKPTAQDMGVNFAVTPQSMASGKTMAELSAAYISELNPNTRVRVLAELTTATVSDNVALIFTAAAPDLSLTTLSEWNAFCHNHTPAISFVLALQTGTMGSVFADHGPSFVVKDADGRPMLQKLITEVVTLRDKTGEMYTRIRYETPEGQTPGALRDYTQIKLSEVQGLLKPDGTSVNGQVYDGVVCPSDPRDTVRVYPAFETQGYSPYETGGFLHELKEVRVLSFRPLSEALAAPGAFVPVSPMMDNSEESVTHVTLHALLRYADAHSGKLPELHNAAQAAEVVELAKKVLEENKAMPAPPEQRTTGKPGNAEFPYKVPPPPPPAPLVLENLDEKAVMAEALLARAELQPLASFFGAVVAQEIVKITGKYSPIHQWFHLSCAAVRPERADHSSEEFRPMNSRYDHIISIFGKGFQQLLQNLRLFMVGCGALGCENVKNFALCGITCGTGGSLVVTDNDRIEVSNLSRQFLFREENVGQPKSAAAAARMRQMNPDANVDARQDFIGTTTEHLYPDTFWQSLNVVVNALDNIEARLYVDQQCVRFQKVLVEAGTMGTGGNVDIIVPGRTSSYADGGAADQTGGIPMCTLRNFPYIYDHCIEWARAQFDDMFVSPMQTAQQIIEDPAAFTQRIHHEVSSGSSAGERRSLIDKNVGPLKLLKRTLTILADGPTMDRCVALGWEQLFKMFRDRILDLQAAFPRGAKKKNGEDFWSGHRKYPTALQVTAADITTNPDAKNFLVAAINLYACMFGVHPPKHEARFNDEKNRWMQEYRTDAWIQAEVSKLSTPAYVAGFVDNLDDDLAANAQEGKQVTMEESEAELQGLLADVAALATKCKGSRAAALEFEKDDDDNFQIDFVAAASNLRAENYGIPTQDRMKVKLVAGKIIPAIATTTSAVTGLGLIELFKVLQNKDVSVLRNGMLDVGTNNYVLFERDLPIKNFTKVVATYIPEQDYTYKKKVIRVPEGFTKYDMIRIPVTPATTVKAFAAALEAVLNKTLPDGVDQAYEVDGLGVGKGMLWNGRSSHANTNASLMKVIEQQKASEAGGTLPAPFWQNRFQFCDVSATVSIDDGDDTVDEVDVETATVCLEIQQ

[3] = molecular target: AMP-activated protein kinase, AMPK (Homo sapiens) (UniProt P54646+O43741+P54619+Q9UGJ0+Q9Y478+Q13131+Q9UGI9); assay: AMP-dependent Kinase enzyme assay. An in vitro enzyme assay that detects ADP turnover that is directly proportional to AMPK activity. This uses naive AMPK that is activated during the assay with MK-8722; format: functional; conditions: 30 µM
[4] = molecular target: Sialic acid-binding Ig-like lectin 9 (Homo sapiens) (UniProt Q9Y336); assay: Hs-Siglec9 ALPHAscreen SOP 20170721; conditions: 10 µM
Trypanosoma cruzi = assay: Trypanosoma cruzi phosphomannomutase and mannose-1-phosphate guanylyltransferase assay; format: functional; conditions: 10 µM
[5] = molecular target: T2, Arginase-2, mitochondrial (Homo sapiens) (UniProt P78540); assay: in vitro enzyme assay to detect the production of urea directly proportional to the activity of Arginase II; format: functional; conditions: 33.3 µM; also: in the data most compounds retested in dose-response had high values
T2 sequence (whole entry): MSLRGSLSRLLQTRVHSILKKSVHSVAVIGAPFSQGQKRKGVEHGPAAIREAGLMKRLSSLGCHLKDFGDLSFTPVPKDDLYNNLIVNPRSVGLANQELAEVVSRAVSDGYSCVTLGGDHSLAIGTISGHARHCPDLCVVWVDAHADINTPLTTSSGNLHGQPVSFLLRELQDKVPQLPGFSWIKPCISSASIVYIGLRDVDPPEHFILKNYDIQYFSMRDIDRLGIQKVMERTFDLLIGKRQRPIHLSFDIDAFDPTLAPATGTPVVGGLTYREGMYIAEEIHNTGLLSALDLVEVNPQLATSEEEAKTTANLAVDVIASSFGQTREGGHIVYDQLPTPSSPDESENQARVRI

[6] = molecular target: T3, Proteasome subunit beta (Trypanosoma cruzi) (UniProt O96673); assay: Trypanosoma cruzi proteasome chymotrypsin-like activity (TcProtChymo) assay.; also: in the data most compounds retested in dose-response had high values; format: functional; conditions: 9.37 µM
T3 sequence (whole entry): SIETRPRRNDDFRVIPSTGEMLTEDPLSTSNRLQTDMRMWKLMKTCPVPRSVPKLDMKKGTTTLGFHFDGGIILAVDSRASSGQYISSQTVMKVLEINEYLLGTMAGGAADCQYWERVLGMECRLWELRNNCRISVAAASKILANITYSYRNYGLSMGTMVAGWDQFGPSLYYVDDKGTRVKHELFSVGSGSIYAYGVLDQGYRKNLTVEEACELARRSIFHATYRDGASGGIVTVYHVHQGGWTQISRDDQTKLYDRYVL

Homo sapiens = organism: Homo sapiens; assay: To identify inhibition of the IFN signalling (Jak-Stat) pathway via expression of an eGFP reporter gene under the control of an IFN-stimulated response element (ISRE) containing MxA promoter.; format: functional; conditions: 30 µM
[7] = molecular target: T4, Tyrosyl-tRNA synthetase, putative (Trypanosoma cruzi (strain CL Brener)) (UniProt Q4DSP6); assay: Trypanosoma cruzi tyrosyl tRNA synthetase (TcYRS) _High Tyrosine SOP; format: functional; conditions: 30 µM; also: in the data most compounds retested in dose-response had high values
T4 sequence (whole entry): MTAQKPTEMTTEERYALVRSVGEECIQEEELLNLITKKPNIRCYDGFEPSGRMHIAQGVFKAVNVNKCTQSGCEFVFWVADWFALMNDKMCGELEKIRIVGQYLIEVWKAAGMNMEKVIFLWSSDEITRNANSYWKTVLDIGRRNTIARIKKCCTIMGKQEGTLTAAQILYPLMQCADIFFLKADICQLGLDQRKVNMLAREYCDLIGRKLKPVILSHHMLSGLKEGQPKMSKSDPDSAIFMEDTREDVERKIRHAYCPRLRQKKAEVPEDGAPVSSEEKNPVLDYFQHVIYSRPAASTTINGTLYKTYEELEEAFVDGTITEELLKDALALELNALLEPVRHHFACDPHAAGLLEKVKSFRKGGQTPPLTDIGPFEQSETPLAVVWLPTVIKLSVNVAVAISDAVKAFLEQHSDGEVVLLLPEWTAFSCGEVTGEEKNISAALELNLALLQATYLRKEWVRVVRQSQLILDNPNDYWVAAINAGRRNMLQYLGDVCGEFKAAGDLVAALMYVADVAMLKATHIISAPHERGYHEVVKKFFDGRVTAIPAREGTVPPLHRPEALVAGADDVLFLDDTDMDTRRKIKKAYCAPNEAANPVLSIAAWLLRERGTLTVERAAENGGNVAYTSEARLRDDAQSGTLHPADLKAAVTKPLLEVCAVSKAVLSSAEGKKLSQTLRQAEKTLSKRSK

[8] = molecular target: T4, Tyrosyl-tRNA synthetase, putative (Trypanosoma cruzi (strain CL Brener)); assay: Trypanosoma cruzi tyrosyl tRNA synthetase (TcYRS) SOP; format: functional; conditions: 30 µM
[9] = molecular target: Chromo domain-containing protein 1 (Saccharomyces cerevisiae (strain ATCC 204508 / S288c) (Baker's yeast)) (UniProt P32657); assay: ScCHD-1 Enzyme Inhibition Assay; format: functional; conditions: 30 µM; also: in the data most compounds retested in dose-response had high values
Chromo domain-containing protein 1 (Saccharomyces cerevisiae (strain ATCC 204508 / S288c) (Baker's yeast)), sequence (P32657 whole entry, the tested form may be a part): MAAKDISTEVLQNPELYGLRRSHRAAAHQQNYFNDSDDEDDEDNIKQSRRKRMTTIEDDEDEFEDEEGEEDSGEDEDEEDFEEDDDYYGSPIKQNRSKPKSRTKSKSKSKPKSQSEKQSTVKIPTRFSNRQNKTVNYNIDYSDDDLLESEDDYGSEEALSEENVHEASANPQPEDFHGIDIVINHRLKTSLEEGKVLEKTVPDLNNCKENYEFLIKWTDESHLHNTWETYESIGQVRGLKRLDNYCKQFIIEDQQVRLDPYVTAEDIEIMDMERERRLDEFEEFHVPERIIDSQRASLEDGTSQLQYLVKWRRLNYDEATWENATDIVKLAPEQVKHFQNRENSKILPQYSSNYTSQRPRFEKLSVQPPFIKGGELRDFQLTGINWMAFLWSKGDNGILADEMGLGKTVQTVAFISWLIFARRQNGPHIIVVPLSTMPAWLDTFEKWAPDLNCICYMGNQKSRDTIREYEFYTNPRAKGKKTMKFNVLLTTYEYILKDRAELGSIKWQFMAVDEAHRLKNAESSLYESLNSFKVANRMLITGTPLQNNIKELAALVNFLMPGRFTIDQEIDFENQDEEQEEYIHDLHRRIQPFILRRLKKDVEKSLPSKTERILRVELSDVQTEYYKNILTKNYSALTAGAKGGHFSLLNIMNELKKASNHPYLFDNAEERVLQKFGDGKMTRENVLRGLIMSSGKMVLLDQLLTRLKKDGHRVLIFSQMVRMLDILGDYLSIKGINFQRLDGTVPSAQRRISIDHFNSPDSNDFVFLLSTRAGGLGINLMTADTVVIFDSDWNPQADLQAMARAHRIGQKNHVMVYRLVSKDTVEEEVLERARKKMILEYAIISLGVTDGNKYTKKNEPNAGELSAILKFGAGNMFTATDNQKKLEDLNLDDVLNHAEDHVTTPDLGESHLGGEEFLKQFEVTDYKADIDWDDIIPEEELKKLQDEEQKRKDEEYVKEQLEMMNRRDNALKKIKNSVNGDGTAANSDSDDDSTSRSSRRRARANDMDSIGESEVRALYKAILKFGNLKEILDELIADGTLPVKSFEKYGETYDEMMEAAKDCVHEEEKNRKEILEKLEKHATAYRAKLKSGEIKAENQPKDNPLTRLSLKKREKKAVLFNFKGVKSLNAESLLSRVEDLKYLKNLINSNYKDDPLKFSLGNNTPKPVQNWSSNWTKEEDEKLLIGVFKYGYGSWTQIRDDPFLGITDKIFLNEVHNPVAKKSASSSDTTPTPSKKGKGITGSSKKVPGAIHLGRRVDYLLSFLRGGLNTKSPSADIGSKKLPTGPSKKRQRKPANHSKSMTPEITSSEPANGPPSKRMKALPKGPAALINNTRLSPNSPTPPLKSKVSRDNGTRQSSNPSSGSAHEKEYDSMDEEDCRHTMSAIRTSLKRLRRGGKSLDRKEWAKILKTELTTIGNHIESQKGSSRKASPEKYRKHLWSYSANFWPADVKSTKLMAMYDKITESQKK

Protein translocase subunit SecA (Escherichia coli (strain K12)), sequence (P10408 whole entry): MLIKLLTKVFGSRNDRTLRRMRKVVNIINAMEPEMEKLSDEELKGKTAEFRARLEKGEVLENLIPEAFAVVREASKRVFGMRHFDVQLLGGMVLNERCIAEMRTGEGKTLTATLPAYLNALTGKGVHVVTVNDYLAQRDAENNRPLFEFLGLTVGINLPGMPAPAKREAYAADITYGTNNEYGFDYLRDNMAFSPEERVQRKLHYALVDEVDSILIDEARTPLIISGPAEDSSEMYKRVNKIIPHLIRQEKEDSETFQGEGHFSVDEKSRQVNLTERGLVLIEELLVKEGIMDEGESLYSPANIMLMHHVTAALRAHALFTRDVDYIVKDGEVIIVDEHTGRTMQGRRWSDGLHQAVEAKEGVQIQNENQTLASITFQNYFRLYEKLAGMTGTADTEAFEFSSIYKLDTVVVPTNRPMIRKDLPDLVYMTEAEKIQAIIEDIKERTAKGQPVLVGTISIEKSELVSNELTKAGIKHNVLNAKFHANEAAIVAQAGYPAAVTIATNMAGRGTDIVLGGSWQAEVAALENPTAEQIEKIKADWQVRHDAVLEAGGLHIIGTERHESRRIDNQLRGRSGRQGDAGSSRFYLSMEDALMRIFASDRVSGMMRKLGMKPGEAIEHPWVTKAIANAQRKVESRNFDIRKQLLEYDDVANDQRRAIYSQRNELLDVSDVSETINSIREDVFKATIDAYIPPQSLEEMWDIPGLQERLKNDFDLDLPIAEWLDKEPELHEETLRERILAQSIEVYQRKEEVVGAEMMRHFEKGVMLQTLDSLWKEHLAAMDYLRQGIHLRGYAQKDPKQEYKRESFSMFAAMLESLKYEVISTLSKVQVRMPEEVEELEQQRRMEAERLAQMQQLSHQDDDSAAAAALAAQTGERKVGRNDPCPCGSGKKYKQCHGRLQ
Sialic acid-binding Ig-like lectin 9 (Homo sapiens), sequence (Q9Y336 whole entry): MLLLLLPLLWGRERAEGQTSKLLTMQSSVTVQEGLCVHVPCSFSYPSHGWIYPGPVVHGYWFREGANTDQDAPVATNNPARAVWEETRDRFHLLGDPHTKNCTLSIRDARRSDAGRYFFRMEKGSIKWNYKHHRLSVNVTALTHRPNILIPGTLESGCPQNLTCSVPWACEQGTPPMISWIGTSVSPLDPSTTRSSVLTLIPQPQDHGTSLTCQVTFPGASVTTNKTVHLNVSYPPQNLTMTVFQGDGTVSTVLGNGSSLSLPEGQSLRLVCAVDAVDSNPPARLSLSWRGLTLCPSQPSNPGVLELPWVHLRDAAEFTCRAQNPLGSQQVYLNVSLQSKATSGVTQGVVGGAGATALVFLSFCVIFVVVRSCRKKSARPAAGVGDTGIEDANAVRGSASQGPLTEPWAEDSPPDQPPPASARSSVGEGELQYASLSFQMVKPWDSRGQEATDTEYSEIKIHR

Compound	Percent Effect [1] [%]	Percent Effect [2] [%]	Percent Effect [3] [%]	Percent Effect [4] [%]	Percent Effect (Trypanosoma cruzi) [%]	Percent Effect [5] [%]	Percent Effect [6] [%]	Percent Effect (Homo sapiens) [%]	Percent Effect [7] [%]	Percent Effect [8] [%]	Percent Effect [9] [%]
O=C(c1cccc(F)c1)N1CCN2C[C@H](OCc3cccnc3)C[C@H]2C1	-4.82	10.7	5.61	1.34	-3.15	6.29	10.7	8.83	3.19	14.1	-3.02
CNc1nc(CNC(=O)Nc2ccccc2SC)cs1	1.51	-2.63	-1.33	0.229	-2.07	3.83	7.69	10.1	1.47	4.88	3.33
CC(C)(C)OC(=O)N1CCCc2ccc(NCc3ncc[nH]3)cc21	-8.07	2.6	1.02	4.72	-4.03	-11	4.66	7.74	1.07	-3.7	-0.00165
Cc1cc(C[C@@H]2COC[C@H]2NCc2ccccc2C(F)(F)F)on1	-5.6	4.05	-0.353	6.23	1.58	0.232	14	5.54	3.23	11.7	-18.2
O=C1CO[C@@H]2CN(S(=O)(=O)c3ccccc3)C[C@H]2N1CC1CC1	-1.03	8	4.02	2.54	-3.28	-44.3	7.86	-3.38	-8.33	-20	-6.74
Cc1noc([C@@]23CCO[C@@H]2CCN(C(=O)C2CCOCC2)C3)n1	-0.432	10.7	2.61	-3.48	-1.54	-51.8	13.2	-1.95	7.29	20	-7.84
